HIF activator = HIF pathway transcriptional activation | U2OS HRE-luciferase reporter, luminescence; normalized: DMSO 0%, desferrioxamine 100% | activation, % at 7.5 µM (by protocol) | 300,000 tested, 0.32% active | AID 1910;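 active = mean activation of at least 10% of the iron chelator positive control signal, with at least half of replicates also reaching 10%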
CHT inh = inhibits the human high affinity choline transporter; CHT-expressing cells, membrane potential dye, choline response; stronger effect = lower value; B-score at 10 µM; 310,000 tested, 0.86% active; Q9GZV3;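 active = B-score over 3 SD under the library average, and starting fluorescence ratio not unusually high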;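 also: choline stimulus applied at its EC90 after an EC20 pre-addition; B-score computed on integrated fluorescence ratio after choline addition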
VLA-4 inh = inhibition in a human VLA-4 binding assay. P13612. VLA-4 expressing cells, ligand binding flow cytometry. inhibition, % (about 7 µM as worked out from the volumes in the protocol). 330,000 tested, 0.2% active. AID 2557; in the data active = inhibition above about 50%
Target sequence (P13612 whole entry, looked up): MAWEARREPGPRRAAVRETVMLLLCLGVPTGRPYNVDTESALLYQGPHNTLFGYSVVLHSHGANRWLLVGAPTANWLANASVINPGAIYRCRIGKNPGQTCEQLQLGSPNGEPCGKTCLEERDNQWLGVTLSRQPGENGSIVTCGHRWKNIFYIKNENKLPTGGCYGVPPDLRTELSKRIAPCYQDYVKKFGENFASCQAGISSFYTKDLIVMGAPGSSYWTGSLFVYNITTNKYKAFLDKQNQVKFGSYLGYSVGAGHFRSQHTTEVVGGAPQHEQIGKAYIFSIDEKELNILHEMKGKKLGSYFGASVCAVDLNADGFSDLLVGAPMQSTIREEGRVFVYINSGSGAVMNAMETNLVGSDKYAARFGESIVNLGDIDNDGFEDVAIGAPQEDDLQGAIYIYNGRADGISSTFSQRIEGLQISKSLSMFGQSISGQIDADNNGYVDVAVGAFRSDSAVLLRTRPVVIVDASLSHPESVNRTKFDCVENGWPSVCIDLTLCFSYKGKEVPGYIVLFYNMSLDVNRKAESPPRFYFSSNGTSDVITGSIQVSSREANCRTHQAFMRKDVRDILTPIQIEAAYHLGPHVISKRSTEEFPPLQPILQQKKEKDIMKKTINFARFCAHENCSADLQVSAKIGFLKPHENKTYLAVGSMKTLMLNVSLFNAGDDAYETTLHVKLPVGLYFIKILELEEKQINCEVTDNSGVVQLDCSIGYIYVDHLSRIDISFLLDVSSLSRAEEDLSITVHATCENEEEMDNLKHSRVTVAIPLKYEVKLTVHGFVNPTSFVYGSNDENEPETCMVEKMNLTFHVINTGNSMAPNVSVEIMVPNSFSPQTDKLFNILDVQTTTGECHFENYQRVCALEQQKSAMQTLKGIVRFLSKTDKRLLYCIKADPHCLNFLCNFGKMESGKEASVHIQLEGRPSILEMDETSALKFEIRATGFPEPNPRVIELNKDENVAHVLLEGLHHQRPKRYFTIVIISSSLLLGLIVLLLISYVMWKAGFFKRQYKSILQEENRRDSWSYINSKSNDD
AI-2 QS mod = modulators of Vibrio harveyi AI-2 quorum sensing system | Vibrio harveyi JMH597 AI-2 luminescence/OD600 ratio, 9 h; stronger effect = lower value; strain lacks LuxN and CqsS sensors; 0 = neutral-control median | activity change, % at 7.5 µM | 300,000 tested, 0.4% active; in the data active = activity change below about -75%, passing the limit was not always enough;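 also: luminescence divided by OD600 gain over 9 h not by final OD600 alone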
Platelet DG rel = modulates dense granule release in human platelets. human platelet-rich plasma, SFLLRN dense granule ATP release, luminescence. inhibition, %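 (compounds screened at 7.5 µM in platelet-rich plasma)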. 300,000 tested, 0.22% active;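 active = mean replicate score, as percent of positive control, at or above 50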
CHT allo act = allosteric activators of human choline transporter CHT; B-score at 10 µM; AID 488977; CHT-expressing cells, membrane potential dye, choline EC20; stronger effect = higher value; LV-AA mutant CHT in HEK293 cells; Q9GZV3; 310,000 tested, 0.49% active;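 active = initial fluorescence not abnormally high and integrated response B-score, plate-corrected, over 3 SD above library mean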
CHT block conf = human CHT inhibition, confirmatory screen; shares compounds with CHT inh; CHT-expressing cells, choline membrane potential dye; LV-to-AA substituted CHT, HEK293 cells; CHT activity remaining % of control (stronger effect = lower value), % at 10 µM; 2,400 tested, 70% active;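 active = choline transporter activity left, mean of duplicates at 10 µM, below buffer-only control mean minus 3 SD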;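 also: depolarization triggered by choline at its EC90 following an EC20 pre-addition; 0% = hemicholinium-3 full block and 100% = buffer-only control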
HEK293 CHT ctr = activity in parental HEK293 cells lacking CHT | shares compounds with CHT inh | membrane potential dye, choline response; active = decrease or increase beyond buffer ±3SD | membrane potential ratio readout (active if shifted either direction beyond buffer ±3SD; no single direction) at 10 µM | 2,400 tested, 4% active;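 also: parental cells lack the transporter so any hit is non-specific; ratio is peak minus trough fluorescence over baseline after EC90 choline challenge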
* marks the source's active call; other numbers are inactive results; i = inactive; · = not tested or not shown. Only some compounds are listed: those with a hit (about 2.2% of all), similar ones and a draw of the others.

SMILES	HIF activator	CHT inh	VLA-4 inh	AI-2 QS mod	Platelet DG rel	CHT allo act	CHT block conf	HEK293 CHT ctr
Cc1ccc(OCCSCc2nc3ccccc3[nH]2)cc1	0.3	-5.46*	-1.1	49.0	7.9	i	i	i
Cc1ccc(NC(=O)c2ccccc2[N+](=O)[O-])nc1	1.4	i	5.5	14.3	3.6	i	·	·
CC(C)n1c(O)c(N=NC(=O)Cc2csc(N3CCOCC3)n2)c2ccccc21	-1.6	-9.38*	-1.9	9.2	-2.1	i	24.3%*	i
O=C(Cn1cnc2scc(-c3cccc([N+](=O)[O-])c3)c2c1=O)NCc1ccco1	-0.2	i	19.8	2.2	-7.1	i	·	·
C[C@H](CO)N1C[C@H](C)[C@H](CN(C)Cc2ccncc2)Oc2ccc(NC(=O)Nc3ccc(C(F)(F)F)cc3)cc2CC1=O	·	·	6.2	·	·	·	·	·
CN(C)CCCNC(=S)NCC(c1ccc(Cl)cc1Cl)c1c[nH]c2ccccc12 (centres undefined)	-1.7	-5.76*	20.6	11.7	4.8	i	i	i
CCOc1ccccc1NC(=O)CSc1nc2ccccc2nc1N1CCCC1	0.0	-5.53*	-0.3	8.7	-1.6	i	i	i
Cc1ccccc1-n1nnnc1Sc1nnnn1-c1ccccc1	·	-4.99*	15.0	·	·	i	63.8%*	i
O=C(NC(=S)N1CCN(c2ccc(F)cc2)CC1)C12CC3CC(CC(C3)C1)C2	-0.2	i	14.6	15.0	0.1	i	·	·
Nc1nc(C(F)(F)F)cc(=O)[nH]1	-0.3	i	0.8	23.3	-6.2	i	·	·
Cc1c(Br)c(C(F)(F)F)nn1CC(=O)NCc1ccco1	-0.1	-7.75*	6.0	18.5	6.4	i	i	i
Cc1cc(C)cc(NC(=O)CCc2c(C)nn(-c3ccc(N4CCCCC4)nn3)c2C)c1	4.3	i	2.5	21.0	9.7	i	i	i
Cn1c(/C=C/c2cccc([N+](=O)[O-])c2)c([N+](=O)[O-])c(=O)n(C)c1=O	-0.1	i	-4.3	141.7	9.4	i	·	·
COC(=O)C1=C(C)N(C)C(=O)NC1c1ccccc1 (centres undefined)	0.1	i	2.1	36.5	-2.5	i	·	·
CCN(CC)C(=O)CSc1nc2ccc(NC(=O)CSc3nccn3C)cc2s1	0.7	-9.63*	16.4	20.8	-11.0	i	25.0%*	i
CCCCn1c(N)c(N(CCOC)C(=O)CSCc2cccc(C)c2)c(=O)[nH]c1=O	-0.1	i	11.5	33.7	-4.1	i	·	·
Cc1nn(Cc2ccccc2Cl)c(C)c1NC(=O)c1noc2c1CCCCC2	-0.5	-5.72*	8.9	2.2	-0.3	i	41.1%*	i
